For 14 sequences, binding signal results are on record in article PMC5700166.

For one assay, the target named is T1, GST-Dm-Relish (Drosophila melanogaster, UniProt Q94527 99-473).
T1 sequence: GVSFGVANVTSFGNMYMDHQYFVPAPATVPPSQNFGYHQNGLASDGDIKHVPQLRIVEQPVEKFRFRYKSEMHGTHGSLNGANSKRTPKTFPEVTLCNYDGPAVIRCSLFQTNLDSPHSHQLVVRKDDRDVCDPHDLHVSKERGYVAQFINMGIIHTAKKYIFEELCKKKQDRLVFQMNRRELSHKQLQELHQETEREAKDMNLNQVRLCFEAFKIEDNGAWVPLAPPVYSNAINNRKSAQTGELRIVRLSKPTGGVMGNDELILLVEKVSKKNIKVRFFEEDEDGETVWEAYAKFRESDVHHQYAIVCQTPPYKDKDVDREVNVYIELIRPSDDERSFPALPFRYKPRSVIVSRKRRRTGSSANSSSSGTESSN
Put plainly: protein-binding microarray (PBM); PBM: ~300 nM protein, 6 mM HEPES pH 7.8, 80 mM KCl, 0.5 mM EDTA, 0.5 mM EGTA, 6% glycerol, 35 ng/ul poly-dIdC, 1% milk, 1 h, room temperature; Ap Aiptasia and Nv Nematostella (sea anemones) / Co Capsaspora / Aq Amphimedon (sponge) / Dm Drosophila / Hu human; RHD is the Rel homology domain; high values mean tight binding. The conditions noted are these: dsDNA, one strand shown.
For “CCGATTAACATCACGGGTTTTTCTGATGTTAATCGGGTCTTGATTCGCTTGACGCTGCTG”, the binding signal came to 5.07 z-score.
Still for that read-out and setting: the value for “CCGATTAACATCAGGAAGTCCCATGATGTTAATCGGGTCTTGATTCGCTTGACGCTGCTG” was 6.71 z-score; that for “CCGATTAACATCAGGCGAGTCCCTGATGTTAATCGGGTCTTGATTCGCTTGACGCTGCTG” was 1.72 z-score.

A further assay concerns the target T2, GST-Aq-NF-kB (Amphimedon queenslandica, UniProt A9Y5G7 2-389).
T2 sequence: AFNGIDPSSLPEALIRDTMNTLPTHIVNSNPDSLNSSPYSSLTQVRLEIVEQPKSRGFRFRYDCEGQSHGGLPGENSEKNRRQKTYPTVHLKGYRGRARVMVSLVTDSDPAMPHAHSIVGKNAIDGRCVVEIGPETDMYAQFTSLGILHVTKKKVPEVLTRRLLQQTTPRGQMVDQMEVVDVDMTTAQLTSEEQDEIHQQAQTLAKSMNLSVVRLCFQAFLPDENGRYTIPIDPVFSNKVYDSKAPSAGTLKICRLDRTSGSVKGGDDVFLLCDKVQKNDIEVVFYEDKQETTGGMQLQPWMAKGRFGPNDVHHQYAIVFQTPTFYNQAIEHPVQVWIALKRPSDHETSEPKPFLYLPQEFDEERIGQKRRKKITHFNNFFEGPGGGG
The description is as above. The conditions noted are these: dsDNA, one strand shown.
For “CCGATTAACATCAGGCAAATCCCTGATGTTAATCGGGTCTTGATTCGCTTGACGCTGCTG”, the binding signal came to 4.16 z-score.
As for “CCGATTAACATCAGGAAAATACCTGATGTTAATCGGGTCTTGATTCGCTTGACGCTGCTG”, the binding signal came to 4.29 z-score.
The same measure, in the same setting: in the case of “CCGATTAACATCAGGGACCTCCCTGATGTTAATCGGGTCTTGATTCGCTTGACGCTGCTG” it was 7.04 z-score; in that of “CCGATTAACATCAGGGAAGCCCATGATGTTAATCGGGTCTTGATTCGCTTGACGCTGCTG”, 3.64 z-score; in that of “CCGATTAACATCAAGAAATTACCTGATGTTAATCGGGTCTTGATTCGCTTGACGCTGCTG”, 2.27 z-score.
Still for that read-out and setting: in the case of “CCGATTAACATCAGGAACGCCCCTGATGTTAATCGGGTCTTGATTCGCTTGACGCTGCTG” it was 5.42 z-score; in that of “CCGATTAACATCAAGGGCATTCCTGATGTTAATCGGGTCTTGATTCGCTTGACGCTGCTG”, 3.02 z-score.
On the same count and under the same terms, in the case of “CCGATTAACATCAGGAAATGCCCTGATGTTAATCGGGTCTTGATTCGCTTGACGCTGCTG” it was 5.41 z-score; in that of “CCGATTAACATCACGGAAGTCCCTGATGTTAATCGGGTCTTGATTCGCTTGACGCTGCTG”, 5.41 z-score; in that of “CCGATTAACATCAGGTAATCACCTGATGTTAATCGGGTCTTGATTCGCTTGACGCTGCTG”, 4.04 z-score.
“CCGATTAACATCAGGACAGTCCCTGATGTTAATCGGGTCTTGATTCGCTTGACGCTGCTG”: the binding signal is 7.13 z-score.
